# Test results as given in PubChem BioAssay (EPA / NIEHS).
# Where “and” joins values, the source holds several entries; their conditions need not be identical. Identical values can stand only once. Some structures have more than one record in an assay (separate samples or runs), and their calls can disagree. Calls of active or inactive are those of the source. How the source made its calls: active means hit-call score of the fitted dose curve at least 0.9, where 1 is the maximum; inactive means score below 0.9.
# Test: ATG_PPRE_CIS: Attagene CIS-FACTORIAL HepG2 Assay for human Peroxisome Proliferator-activated Response Element (PPRE) (AID 2282958)
# Details: HepG2 PPRE cis-element reporter, Attagene transcription factor profiling; actives raise or lower the signal
# Procedure: ATG_CIS is a cell-based, multiplexed-readout assay that uses HepG2, a human liver cell line, with measurements taken at 24 hours after chemical dosing in a 24-well plate.ATG_PPRE_CIS is one of 52 assay component(s) measured or calculated from the ATG_CIS assay. It is designed to make measurements of mRNA induction, a form of inducible reporter, as detected with fluorescence intensity signals by Reverse transcription polymerase chain reaction (RT-PCR) and Capillary electrophoresis technology.Data from the assay component ATG_PPRE_CIS was analyzed into 1 assay endpoint. This assay endpoint, ATG_PPRE_CIS, was analyzed with bidirectional fitting relative to DMSO as the negative control and baseline of activity. Using a type of inducible reporter, measures of mRNA for gain or loss-of-signal activity can be used to understand the reporter gene at the transcription factor-level as they relate to the gene PPARA and PPARD and PPARG. Furthermore, this assay endpoint can be referred to as a primary readout, because this assay has produced multiple assay endpoints where this one serves a reporter gene function. To generalize the intended target to other relatable targets, this assay endpoint is annotated to the nuclear receptor intended target family, where the subfamily is non-steroidal.
# Human liver HepG2 cells are transiently transfected with multiple reporter transcription units (MRTUs) in 6-well plates using FuGene 6 reagent (Roche; 3 ml FuGene/1 mg DNA). The MRTU constructs are regulated by a cis-regulating element (promoter). […] A major difference between the CIS and TRANS system is that in CIS activities of endogenous TFs are measured, whereas the TRANS assay evaluates changes in activities of exogenous, chimeric NR-Gal4 proteins. […] At the end of 24 hour incubation, total RNA was isolated using TriZol reagent (Invitrogen). The isolated RNA is then reverse-transcribed using oligo(dT) primer and Mo-MLV reverse transcriptase (Invitrogen) with DNAse I (Ambion) treatment for 30 min. The one-tenth of the produced cDNA was amplified by PCR using Taq DNA polymerase (Invitrogen) and two reporter sequence-specific primers. The PCR products were fluorescently labeled by primer extension with 6-arboxyfluorescein (6-FAM) 5'-labeled reporter sequence-specific primer (2 min at 95 C, 20 s at 68 C and 10 min at 72 C) and these products were digested with 5U of HpaI (New England Biolabs) for 2h at 37 C. The fragments were purified using Qiaquick PCR columns (Qiagen), analyzed on an ABI 3130xL genetic analyzer (Applied Biosystems) with peak positions identified by using a set of X-rhodamine (ROX)-labeled MapMarker1000 molecular weight standards (BioVentures). The raw capillary electrophoresis data was processed using Attagraph software (Attagene).
SMILES,outcome,AC50
CCNS(=O)(=O)C(F)(F)C(F)(F)C(F)(F)C(F)(F)C(F)(F)C(F)(F)C(F)(F)C(F)(F)F,inactive,146 µM (active) and 29.8 µM (active)
CCOC(=O)[C@]1(c2ccccc2)Oc2ccccc2[C@@H]1N,–,13.8 µM (active)
CC(C)(O)c1cnn2c(-c3ccc(F)c(-c4c(F)cccc4C#N)c3)cnc2n1,inactive,–
c1ccc(C2CO2)cc1 (stereo not given),inactive,–
CN(C)[C@@H]1C(=O)C(C(N)=O)=C(O)[C@@]2(O)C(=O)C3=C(O)c4c(O)cccc4[C@@](C)(O)[C@H]3C[C@@H]12,inactive,–
O=C(Nc1ccccc1)c1ccccc1I,inactive,–
ClC1=C(Cl)[C@]2(Cl)[C@H]3[C@H]([C@@H]4C=C[C@H]3C4)[C@@]1(Cl)C2(Cl)Cl,inactive,–
CC(O)CCO (stereo not given),inactive,–
CCN(CC)N=O,inactive,–
COC(=O)Nc1nc2ccccc2[nH]1,inactive,–
O=C(Oc1ccc(Br)cc1)N1CCN2CCC1CC2,inactive,–
ClCCOCCCl,inactive,–
Cc1cc(N=Nc2ccccc2C)ccc1N,–,26.4 µM (active)
COP(=S)(OC)SCN1C(=O)c2ccccc2C1=O,inactive,–
CCCCOC(=O)c1ccccc1C(=O)OCc1ccccc1,inactive,–
CCCCCCCCn1sccc1=O,inactive,–
Cn1cc(-c2ccccc2)c(=O)c(-c2cccc(C(F)(F)F)c2)c1,inactive,–
Oc1ccccc1Cl,inactive,–
O=[N+]([O-])C(Br)(CO)CO,inactive,–

SMILES,outcome,AC50
O=C1CCCO1,inactive,–
CCC12COCN1COC2,inactive,–
OCCOCCO,inactive,–
CC(C)(C)OOC(=O)c1ccccc1,inactive,–
OCCCl,inactive,–
C1=Cc2cccc3cccc1c23,inactive,–
Nc1ccc(N=Nc2ccccc2)cc1,–,77.9 µM (active)
Nc1cc(Cl)cc(C(=O)O)c1Cl,inactive,–
CCN(CC)CCO,inactive,–
C[C@]12C=CC3=C4CCC(=O)C=C4CC[C@H]3[C@@H]1CC[C@@H]2O,inactive,26.8 µM (active)
O=P(OCCCl)(OCCCl)OCCCl,inactive,–
CCCCCCCCCCCCCN1CC(C)OC(C)C1 (stereo not given),inactive,–
O=C(N[C@H](c1ccccc1)[C@@H]1CN2CCC1CC2)c1c(Cl)ccc(C(F)(F)F)c1Cl,inactive,–
[O-][Cl+]O,inactive,–
O=[N+]([O-])c1ccc(Oc2ccc(Cl)cc2Cl)cc1,inactive,–
Cc1ccc([N+](=O)[O-])cc1,inactive,–
ClC1=C(Cl)C2(Cl)C3C(Cl)C=CC3C1(Cl)C2(Cl)Cl (stereo not given),inactive,–
CC(C)(OOC(C)(C)c1ccccc1)c1ccccc1,inactive,–
N#CC(Br)Br,inactive,–
